Experiment [1] is described as follows: Quantitative High-Throughput drug screen in 47 multiple myeloma cell lines against the NCATS MIPE library collection: XG1_PLB cell viability assay (AID 1919866). Further: nearly all actives have a fitted effect of over 35% in size. Further: potency means the concentration at half of the fitted maximal effect. A digest of the protocol:
(§1)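 500 cells/well; MIPE 4.0 drugs pin-transferred; 48 h, 37C, 5% CO2. CellTiter-Glo, 5 min RT, luminescence. Controls: DMSO 100%, media 0%.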

Experiment [2] in a line: Quantitative High-Throughput drug screen in 47 multiple myeloma cell lines against the NCATS MIPE library collection: VP6_DJ cell viability assay (AID 1919867). Further: nearly all actives have a fitted effect of over 40% in size. Further: potency means the concentration at half of the fitted maximal effect. A digest of the protocol: as §1
Experiment [3] is described as follows: Quantitative High-Throughput drug screen in 47 multiple myeloma cell lines against the NCATS MIPE library collection: UTMC2_PLB cell viability assay (AID 1919868). Further: potency means the concentration at half of the fitted maximal effect; nearly all actives have a fitted effect of over 55% in size. Particulars: CellTiter-Glo ATP luminescence, 48 h. Summed up: as §1
Experiment [4] is described as follows: Quantitative High-Throughput drug screen in 47 multiple myeloma cell lines against the NCATS MIPE library collection: PCM6_Riken cell viability assay (AID 1919870). Further: nearly all actives have a fitted effect of over 30% in size. Further: potency means the concentration at half of the fitted maximal effect. A digest of the protocol: as §1
A short description of experiment [5]: Quantitative High-Throughput drug screen in 47 multiple myeloma cell lines against the NCATS MIPE library collection: OPM2_DSMZ cell viability assay (AID 1919872). Further: nearly all actives have a fitted effect of over 30% in size. Summed up:
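CellTiter-Glo ATP luminescence gave viability after 48 h compound treatment at 37C of 500 multiple myeloma cells per well. Normalisation used DMSO-only wells as 100% and media-only wells as 0% viability; primary qHTS of approved and investigational drugs.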

The target in experiment [6] is Cytochrome P450 3A4 (Homo sapiens) (UniProt P08684). Nature of the experiment: qHTS for inhibitors of CYP3A4 against the NCATS DSHEA and TCM libraries (AID 1919971).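 Further: inhibition lowers luminescence from luciferin made by CYP3A4.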 Summed up: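 Substances were tested against enzyme with a pro-luciferin substrate; minus-enzyme wells served as background. After NADPH-initiated oxidation (30-45 min, RT), light was generated with P450-Glo reagent.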
Chain of Cytochrome P450 3A4 (Homo sapiens) (P08684 whole entry, looked up): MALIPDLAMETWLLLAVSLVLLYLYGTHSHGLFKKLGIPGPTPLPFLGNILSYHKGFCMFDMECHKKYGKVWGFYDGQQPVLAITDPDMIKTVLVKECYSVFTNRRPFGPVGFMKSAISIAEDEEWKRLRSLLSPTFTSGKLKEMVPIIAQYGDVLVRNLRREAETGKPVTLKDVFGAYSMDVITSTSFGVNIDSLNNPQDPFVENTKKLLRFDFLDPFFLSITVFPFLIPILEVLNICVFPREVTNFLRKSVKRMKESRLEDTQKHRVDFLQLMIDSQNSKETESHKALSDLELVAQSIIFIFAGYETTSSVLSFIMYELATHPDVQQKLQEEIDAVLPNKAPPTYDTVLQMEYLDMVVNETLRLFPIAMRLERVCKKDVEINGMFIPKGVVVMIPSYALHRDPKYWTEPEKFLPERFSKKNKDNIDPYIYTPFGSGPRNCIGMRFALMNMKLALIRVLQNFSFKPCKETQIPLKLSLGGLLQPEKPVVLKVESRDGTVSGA

Results filed as inconclusive are left out. Where a call stands in place of a potency, no number is given. The source made the active and inactive calls. The call rests on the fitted dose curve; in most records, active means well fitted curve in the direction sought with a large enough effect; inconclusive means small, poorly fitted or top-dose-only effect, or another doubt; inactive means no such curve, though single readings can be large; an effect the other way counts as inactive or inconclusive.

For `C[C@@H]1C[C@@H]([C@H](O)CC2CC(=O)NC(=O)C2)C(=O)[C@@H](C)C1`, the Potency in experiment [1] was 0.372 µM (active); in experiment [2], 0.296 µM (active); in experiment [3], 0.833 µM (active); in experiment [4], 0.935 µM (active).
As for `COc1ccc(C(=O)N2CCCC2=O)cc1`, the Potency entry in experiment [1] is “inactive”.
`COC(=O)C1=CCCN(C)C1`: the Potency entry in experiment [2] and in experiment [4] was “inactive” in each case. Besides, in experiment [5], the compound was called inactive.
In the case of `O=C(O)c1nn(Cc2ccc(Cl)cc2Cl)c2ccccc12`, the compound was classed as inactive in experiment [5].
For `C[C@]12CC[C@H](O)CC1=CC[C@@H]1[C@@H]2CC[C@]2(C)C(=O)CC[C@@H]12`, the compound was classed as inactive in experiment [6].
